In PubChem BioAssay (NCATS):
Several values for one entry are separate records, joined by “and”; a condition that tells them apart may be missing. Equal values may be shown once. Results filed as inconclusive are left out. For some of these results: Measured potencies and affinities stand elsewhere. Activity calls are given as the source filed them. Unless noted, how the calls were made is not given here.

Columns and labels:
[1] = qHTS Assay for Identifying Gametocytocidal Compounds (AID 743244; active means well fitted curve in the direction sought with a large enough effect; an effect the other way counts as inactive or inconclusive; further: potency means the concentration at half of the fitted maximal effect;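 on max response: on the % scale 0 is the no-effect control and ±100 the full control effect; actives lower the fluorescent signal which means gametocytes are killed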); details: P. falciparum 3D7 stage III-V gametocytes, alamarBlue, 72 h; max response: stronger effect = lower value
Summary of the method: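 Stage III–V gametocytes of P. falciparum 3D7 were seeded at 20,000 cells/well onto pre-dispensed compounds. After 72 h, 37 °C, 5% CO2, alamarBlue was added for another 24 h.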

[2] = Ebola virus entry assay, green fluorescence channel
[3] = qHTS profiling for inhibitors of Plasmodium falciparum (3D7) proliferation (AID 743322);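 further: infected erythrocytes exposed to compound for 72 h before lysis; 100% = DMSO vehicle wells and 0% = 0.29 µM artemisinin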; details: P. falciparum 3D7 proliferation; at 28.7 µM (top of the series)
Summary of the method: (§1)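 Parasite DNA was quantified by SYBR Green I fluorescence (ex 485, em 535 nm) after overnight lysis in saponin/Triton buffer at room temperature. Cultures at 0.3% parasitemia and 2.5% hematocrit were first exposed to compound for 72 h at 37 C; signals were normalised to artemisinin (0.29 uM) and vehicle wells.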

[4] = qHTS profiling for inhibitors of Plasmodium falciparum (DD2) proliferation (AID 743323); details: lower = more inhibition; at 28.7 µM (top of the series)
Summary of the method: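 1536-well qHTS; infected RBCs 0.3% parasitemia/2.5% Hct final; cpd 72 h 37 C 5% CO2; lysis buffer + SYBR Green I, o/n RT dark; FI 485/535; norm. to 0.29 uM artemisinin and DMSO, plate-stack corrected.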

[5] = qHTS profiling for inhibitors of Plasmodium falciparum (HB3) proliferation (AID 743324; active means well fitted curve in the direction sought with a large enough effect; an effect the other way counts as inactive or inconclusive;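 further: 100% = DMSO vehicle wells and 0% = artemisinin-treated control wells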); details: Plasmodium falciparum HB3 blood-stage proliferation; at 28.7 µM (top of the series)
Summary of the method: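 SYBR Green fluorescence (485 ex/535 em) of lysed cultures, incubated overnight at room temperature in the dark, quantifies parasite DNA. Infected erythrocytes at 0.3% parasitemia and 2.5% hematocrit were exposed 72 h; values normalized to DMSO and 0.29 uM artemisinin controls.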

[6] = qHTS profiling of the MIPE4 collection as inhibitors of Plasmodium falciparum (3D7) proliferation (AID 743344);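 further: scaled between DMSO vehicle wells and 0.29 µM artemisinin as full inhibition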; details: P. falciparum 3D7 in erythrocytes, SYBR Green DNA fluorescence, 72 h; at 28.5 µM (top of the series) unless noted
Summary of the method: as §1

[7] = qHTS profiling of the MIPE4 collection as inhibitors of Plasmodium falciparum (DD2) proliferation (AID 743345); details: P. falciparum Dd2 in erythrocytes, SYBR Green DNA, 72 h; at 28.5 µM (top of the series) unless noted
Summary of the method: as §1

[8] = qHTS profiling of the MIPE4 collection as inhibitors of Plasmodium falciparum (DD2) proliferation (Rep 2) (AID 743346); details: P. falciparum Dd2 in erythrocytes, SYBR Green DNA, 72 h; at 28.5 µM (top of the series) unless noted
Summary of the method: as §1

[9] = qHTS profiling of the MIPE4 collection as inhibitors of Plasmodium falciparum (HB3) proliferation (AID 743347);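 further: plate controls were DMSO vehicle wells for no effect and artemisinin wells for full effect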; details: P. falciparum HB3 in erythrocytes, SYBR Green DNA, 72 h; at 28.5 µM (top of the series) unless noted
Summary of the method: as §1

[10] = qHTS assay for small molecule agonists of the antioxidant response element (ARE) signaling pathway measured by Nrf2-dependant transcriptional activity - cell viability counter screen (AID 720653; active means well fitted curve in the direction sought with a large enough effect in the repeat runs; an effect the other way counts as inactive or inconclusive; further: on the % scale 0 is the no-effect control and ±100 the full control effect); details: ARE-bla HepG2 viability, CellTiter-Glo ATP luminescence, 16 h; max response: stronger effect = lower value
Summary of the method: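 ARE-bla HepG2 cells treated with compounds for 16 h at 37C; this counter screen measures viability as intracellular ATP by CellTiter-Glo luminescence after 30 min at room temperature.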

[11] = qHTS assay for cell viability of HEK293 cells (AID 743288; active means well fitted curve in the direction sought with a large enough effect; an effect the other way counts as inactive or inconclusive; further: on the % scale 0 is the no-effect control and ±100 the full control effect; nearly all actives have a fitted effect of over 50% in size); details: ATP luminescence (CellTiter-Glo), 18 h; max response: stronger effect = lower value
Summary of the method: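 Quantitative high-throughput screen: compounds were pinned onto parental HEK293 cells (2,000 per well) after a minimum 5 h settling at 37 C, incubated 18 h at 37 C, and intracellular ATP measured by luciferase luminescence.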

[12] = qHTS assay for cell viability of the p53RE-bla HCT-116 cell line (AID 743292; active means well fitted curve in the direction sought with a large enough effect; an effect the other way counts as inactive or inconclusive; further: potency means the concentration at half of the fitted maximal effect; nearly all actives have a fitted effect of over 55% in size)
Summary of the method: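 CellSensor p53RE-bla HCT-116 cells, 4,000/well, preincubated 5 h at 37 C, then exposed to compounds in DMSO for 16 h at 37 C. Viability read as CellTiter-Glo luminescence (intracellular ATP) after 30 min at room temperature.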
Wherever efficacy is given: 0% is about no effect.

**Q.** Which max response [1] does the source give for CC(C)=CC1C(C(=O)OCc2cccc(Oc3ccccc3)c2)C1(C)C (stereo not given) here?
**A.** Its max response is 5.27% (inactive).

**Q.** What about the efficacy [2] of the same molecule?
**A.** The efficacy was -13.4% (inactive).

**Q.** Which results are given for COc1ccc(C(=O)c2c(C)n(CCN3CCOCC3)c3ccccc23)cc1?
**A.** max response [1]: 6.23% (inactive) and 9.75% (inactive); remaining parasite growth % (stronger effect = lower value) [3]: 111%; activity, percent of control [4]: 102%; remaining proliferation (% of control), lower = more inhibition [5]: 94.6%; parasite growth, % of DMSO control [6]: 90.6%; parasite growth remaining, % of DMSO control (lower = more inhibition) [7]: 95.8%; parasite growth, % of control (lower = inhibition) [8]: 66.9%; growth, % of control [9]: 93.4%; efficacy [2]: -40.9% (inactive)

**Q.** Which max response [1] does the source give for COc1ccc2c(c1OC)CN1CCc3cc4c(cc3C1C2)OCO4 (stereo not given) here?
**A.** Its max response is 4.63% (inactive).

**Q.** And the parasite growth, % of DMSO control [6]?
**A.** Its parasite growth, % of DMSO control is 12.7%.

**Q.** And the parasite growth remaining, % of DMSO control (lower = more inhibition) [7]?
**A.** The parasite growth remaining, % of DMSO control (lower = more inhibition) was 24.6%.

**Q.** And the parasite growth, % of control (lower = inhibition) [8]?
**A.** Its parasite growth, % of control (lower = inhibition) is 10.1%.

**Q.** And the growth, % of control [9]?
**A.** Its growth, % of control is 7.61%.

**Q.** What about the efficacy [2] of the same molecule?
**A.** The efficacy was -21% (inactive).

**Q.** With N[C@@H](Cc1ccc(Oc2cc(I)c(O)c(I)c2)c(I)c1)C(=O)O as the molecule, how does the max response [1] read?
**A.** Its max response is -7.97% (inactive).

**Q.** And the efficacy [2]?
**A.** The efficacy was -32% (inactive).

**Q.** For C=CCN1CC[C@]23c4c5ccc(O)c4O[C@H]2C(=O)CC[C@@]3(O)[C@H]1C5, which max response [1] is on record?
**A.** Its max response is 6.99% (inactive) and 10.2% (inactive).

**Q.** What about the efficacy [2] of the same molecule?
**A.** Its efficacy is 15.7% (inactive).

**Q.** Which Potency [1] does the source give for C[C@@H]1[C@@H](C(=O)C[C@H]2O[C@@H]3O[C@]4(C)CC[C@@H]5[C@H](C)CC[C@@H]([C@H]2C)[C@@]35OO4)O[C@@H]2O[C@]3(C)CC[C@H]4[C@H](C)CC[C@@H]1[C@@]24OO3 here?
**A.** Its Potency is 6.6 nM (active).

**Q.** What about the remaining parasite growth % (stronger effect = lower value) [3] of the same molecule?
**A.** Its remaining parasite growth % (stronger effect = lower value) is -0.0732%.

**Q.** What about the activity, percent of control [4] of the same molecule?
**A.** Its activity, percent of control is -0.0237%.

**Q.** And the remaining proliferation (% of control), lower = more inhibition [5]?
**A.** Its remaining proliferation (% of control), lower = more inhibition is 0.763%.

**Q.** And the parasite growth, % of DMSO control [6]?
**A.** Its parasite growth, % of DMSO control is 20.5%.

**Q.** What about the parasite growth remaining, % of DMSO control (lower = more inhibition) [7] of the same molecule?
**A.** Its parasite growth remaining, % of DMSO control (lower = more inhibition) is 7.59%.

**Q.** And the parasite growth, % of control (lower = inhibition) [8]?
**A.** The parasite growth, % of control (lower = inhibition) was 8.22%.

**Q.** What about the growth, % of control [9] of the same molecule?
**A.** The growth, % of control was 29.5%.

**Q.** With CC(=O)Nc1cc([As](=O)(O)O)ccc1O as the molecule, how does the max response [1] read?
**A.** Its max response is 0.387% (inactive).

**Q.** And the efficacy [2]?
**A.** Its efficacy is 15.5% (inactive).

**Q.** With C[C@@H]1[C@@H](CC(C[C@H]2O[C@@H]3O[C@]4(C)CC[C@@H]5[C@H](C)CC[C@@H]([C@H]2C)[C@@]35OO4)C[S+](=O)([O-])c2ccc(COC(=O)N(C)C)cc2)O[C@@H]2O[C@]3(C)CC[C@H]4[C@H](C)CC[C@@H]1[C@@]24OO3 (stereo not given in full) as the molecule, how does the Potency [1] read?
**A.** Its Potency is 2.3 nM (active).

**Q.** What about the remaining parasite growth % (stronger effect = lower value) [3] of the same molecule?
**A.** Its remaining parasite growth % (stronger effect = lower value) is -0.6%.

**Q.** What about the activity, percent of control [4] of the same molecule?
**A.** Its activity, percent of control is -0.0428%.

**Q.** What about the remaining proliferation (% of control), lower = more inhibition [5] of the same molecule?
**A.** The remaining proliferation (% of control), lower = more inhibition was 0.323%.

**Q.** What about the parasite growth, % of DMSO control [6] of the same molecule?
**A.** The parasite growth, % of DMSO control was 25.5%.

**Q.** What about the parasite growth remaining, % of DMSO control (lower = more inhibition) [7] of the same molecule?
**A.** Its parasite growth remaining, % of DMSO control (lower = more inhibition) is 6.65%.

**Q.** And the parasite growth, % of control (lower = inhibition) [8]?
**A.** Its parasite growth, % of control (lower = inhibition) is 23.2%.

**Q.** What about the growth, % of control [9] of the same molecule?
**A.** The growth, % of control was 20.9%.

**Q.** What does the source list for Cc1cc(SCc2sc(-c3ccc(C(F)(F)F)c(F)c3)nc2C)ccc1OCC(=O)O?
**A.** max response [10]: -1.47% (inactive); max response [1]: 27.5% (inactive); max response [11]: -13% (inactive); Potency [12]: 50100 nM (active); remaining parasite growth % (stronger effect = lower value) [3]: 101%; activity, percent of control [4]: 90.7%; remaining proliferation (% of control), lower = more inhibition [5]: 82.6%; parasite growth, % of DMSO control [6]: 66.7%; parasite growth remaining, % of DMSO control (lower = more inhibition) [7]: 88.1%; parasite growth, % of control (lower = inhibition) [8]: 50.9%; growth, % of control [9]: 87.4%

**Q.** Which max response [1] does the source give for CC[N+](CC)(CC)CC here?
**A.** The max response was -4.6% (inactive) and 7.33% (inactive).

**Q.** What about the efficacy [2] of the same molecule?
**A.** Its efficacy is -18.6% (inactive).

**Q.** What does the source list for CS(=O)c1ccc(-c2nc(-c3ccc(F)cc3)c(-c3ccncc3)[nH]2)cc1 (stereo not given)?
**A.** remaining parasite growth % (stronger effect = lower value) [3]: 64.7%; activity, percent of control [4]: 56.4%; parasite growth, % of control (lower = inhibition) [8]: 30.3% [at 57.5 µM]

**Q.** Which max response [1] does the source give for O=c1c(O)c(-c2ccc(O)c(O)c2)oc2cc(O)cc(O)c12 here?
**A.** The max response was 43.6% (inactive) and 2.58% (inactive) and 14.8% (inactive).

**Q.** What about the parasite growth remaining, % of DMSO control (lower = more inhibition) [7] of the same molecule?
**A.** The parasite growth remaining, % of DMSO control (lower = more inhibition) was 39%.

**Q.** What about the efficacy [2] of the same molecule?
**A.** Its efficacy is -18.8% (inactive).

**Q.** For CC(C)(N)Cc1ccc(Cl)cc1, which max response [1] is on record?
**A.** The max response was 12.2% (inactive).

**Q.** And the efficacy [2]?
**A.** Its efficacy is 29.5% (inactive).

**Q.** For Clc1cccc(N2CCNCC2)c1, which max response [1] is on record?
**A.** Its max response is 0.639% (inactive).

**Q.** And the efficacy [2]?
**A.** The efficacy was 26.6% (inactive).

**Q.** Which max response [1] does the source give for Cc1sc2c(c1C)C(c1ccc(Cl)cc1)=N[C@@H](CC(=O)OC(C)(C)C)c1nnc(C)n1-2 here?
**A.** Its max response is -19.5% (inactive).

**Q.** And the remaining parasite growth % (stronger effect = lower value) [3]?
**A.** Its remaining parasite growth % (stronger effect = lower value) is 4.84%.

**Q.** And the activity, percent of control [4]?
**A.** The activity, percent of control was 14.6%.

**Q.** And the remaining proliferation (% of control), lower = more inhibition [5]?
**A.** The remaining proliferation (% of control), lower = more inhibition was -1.43%.

**Q.** What about the parasite growth, % of DMSO control [6] of the same molecule?
**A.** The parasite growth, % of DMSO control was 16.3%.

**Q.** What about the parasite growth remaining, % of DMSO control (lower = more inhibition) [7] of the same molecule?
**A.** The parasite growth remaining, % of DMSO control (lower = more inhibition) was 24.4%.

**Q.** What about the parasite growth, % of control (lower = inhibition) [8] of the same molecule?
**A.** Its parasite growth, % of control (lower = inhibition) is 29.2%.

**Q.** What about the growth, % of control [9] of the same molecule?
**A.** Its growth, % of control is 12.7%.
